The nature of experiment [1]: NCI Yeast Anticancer Drug Screen. Data for the rad50 strain (AID 155).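 Also: 0% = growth of vehicle-only cultures of the same strain.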 Particulars: S. cerevisiae rad50 strain growth inhibition, active compounds read high. An outline of the steps:
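Growth of the mutant yeast was measured after compound exposure and referenced to vehicle-treated cultures.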

Experiment [2] can be described thus: NCI Yeast Anticancer Drug Screen. Data for the mec2-1 strain (AID 157). To be noted: S. cerevisiae mec2-1 strain, active compounds read high. An outline of the steps:
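Yeast mec2-1 mutant treated with compound. Readout: growth inhibition vs vehicle controls.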

Experiment [3] in a line: NCI Yeast Anticancer Drug Screen. Data for the sgs1 mgt1 strain (AID 161).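 Also: 0% = growth of cultures given vehicle only.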 To be noted: S. cerevisiae sgs1 mgt1 strain, active compounds read high. An outline of the steps:
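Test agents were incubated with a DNA-repair-mutant yeast strain. Growth was then read and compared against vehicle-treated controls.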

A short description of experiment [4]: NCI Yeast Anticancer Drug Screen. Data for the cln2 rad14 strain (AID 165).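 Also: 0% = growth equal to vehicle treated cultures.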 Particulars: S. cerevisiae cln2 rad14 strain, active compounds read high. A digest of the protocol:
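cln2 rad14 yeast strain; compound exposure; growth inhibition read vs vehicle controls.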

Experiment [5] is described as follows: NCI Yeast Anticancer Drug Screen. Data for the bub3 strain (AID 167). To be noted: S. cerevisiae bub3 mutant strain, active compounds read high. A digest of the protocol: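 Whole-cell yeast assay. The mutant strain was incubated with compounds, and growth inhibition was determined by comparison with vehicle-treated cells.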
A short description of experiment [6]: NCI Yeast Anticancer Drug Screen. Data for the mlh1 rad18 strain (AID 175). Particulars: S. cerevisiae mlh1 rad18 strain growth inhibition, active compounds read high. A digest of the protocol: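 Yeast w/ defined DNA-repair lesions; compound exposure; growth vs vehicle controls → % inhibition.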
Where [7] appears, read: at 5.0 µM (retest, dose inferred, filed as 0.5).
Where [8] appears, read: at 50.0 µM (retest, dose inferred, filed as 5.0).

Here are results for ten compounds from PubChem BioAssay (NCI).

SMILES strings stand for the structures. This is part of a sample that, as a whole, favours compounds with a hit. Of some 79,000 tested, about 15% had one in any assay. A number with no mark means an inactive call. Calls of active or inactive are those of the source. Rule as the data show it: active = growth inhibition above about 70%; inactive = the rest.

Regarding `O=c1[nH]c2ccc([N+](=O)[O-])cc2c2ccc(Cl)cc12`, the growth inhibition was 3% in experiment [1] (setting [7]); 9% in experiment [1] (setting [8]); 77.2% (active) in experiment [1] (at 50.0 µM); -5% in experiment [2] (setting [7]); 25% in experiment [2] (setting [8]); 51.8% in experiment [2] (at 50.0 µM). Further, the growth inhibition in experiment [3] (setting [7]) is -11%; in experiment [3] (setting [8]), 16%; in experiment [3] (at 50.0 µM), 61.8%; in experiment [4] (setting [7]), 1%; in experiment [4] (setting [8]), 3%; in experiment [4] (at 50.0 µM) it was -0.3%. Besides, the growth inhibition in experiment [5] (setting [7]) is 0%; in experiment [5] (setting [8]), 2%; in experiment [5] (at 50.0 µM), 7.4%; in experiment [6] (setting [7]), 11%; in experiment [6] (setting [8]) it was 40%; in experiment [6] (at 50.0 µM) it was 71.7% (active).
In the case of `C/C(O)=C(/C=N/C(=S)Nc1ccc(S(N)(=O)=O)cc1)C(=O)Nc1ccccc1C`, the growth inhibition in experiment [1] (setting [7]) was 0%; in experiment [1] (setting [8]) it was 18%; in experiment [1] (at 50.0 µM), 79.7% (active); in experiment [2] (setting [7]), -10%; in experiment [2] (setting [8]), -4%; in experiment [2] (at 50.0 µM), 81.7% (active). For the same compound, the growth inhibition was -5% in experiment [3] (setting [7]); -2% in experiment [3] (setting [8]); 68.8% in experiment [3] (at 50.0 µM); -14% in experiment [4] (setting [7]); 6% in experiment [4] (setting [8]); 81.3% (active) in experiment [4] (at 50.0 µM). Besides, the growth inhibition was -13% in experiment [5] (setting [7]); -6% in experiment [5] (setting [8]); 67.5% in experiment [5] (at 50.0 µM); 3% in experiment [6] (setting [7]); -15% in experiment [6] (setting [8]); 89.4% (active) in experiment [6] (at 50.0 µM).
Regarding `O=C1NCCCNCCCNCCCNC(=O)c2cccc1n2`, the growth inhibition in experiment [1] (setting [7]) is 32%; in experiment [1] (setting [8]) it was 30%; in experiment [1] (at 50.0 µM), -41.7%; in experiment [2] (setting [7]), 23%; in experiment [2] (setting [8]), 21%; in experiment [2] (at 50.0 µM), -30.6%. The growth inhibition in experiment [3] (setting [7]) was 21%; in experiment [3] (setting [8]) it was 24%; in experiment [3] (at 50.0 µM) it was -18.1%; in experiment [4] (setting [7]), 18%; in experiment [4] (setting [8]), 28%; in experiment [4] (at 50.0 µM) it was 5.3%. Also, the growth inhibition in experiment [5] (setting [7]) was 23%; in experiment [5] (setting [8]) it was 26%; in experiment [5] (at 50.0 µM), 0.55%; in experiment [6] (setting [7]) it was 29%; in experiment [6] (setting [8]), 26%; in experiment [6] (at 50.0 µM), -15.2%.
For `Fc1ccccc1CN1COc2c(cc(Cl)c3cccnc23)C1`, the growth inhibition in experiment [1] (setting [7]) was 11%; in experiment [1] (setting [8]) it was 71% (active); in experiment [1] (at 50.0 µM), 99% (active); in experiment [2] (setting [7]), -1%; in experiment [2] (setting [8]), 43%; in experiment [2] (at 50.0 µM), 99.4% (active). Also, the growth inhibition is 2% in experiment [3] (setting [7]); 98% (active) in experiment [3] (setting [8]); 99.5% (active) in experiment [3] (at 50.0 µM); 1% in experiment [4] (setting [7]); 98% (active) in experiment [4] (setting [8]); 99.1% (active) in experiment [4] (at 50.0 µM). The growth inhibition in experiment [5] (setting [7]) was -11%; in experiment [5] (setting [8]) it was 99% (active); in experiment [5] (at 50.0 µM), 99.2% (active); in experiment [6] (setting [7]), 5%; in experiment [6] (setting [8]), 98% (active); in experiment [6] (at 50.0 µM), 99.3% (active).
For the compound `O=C(O)CCC(=O)c1ccc2c(c1)CCCC2`, the growth inhibition in experiment [1] (setting [7]) is -5%; in experiment [1] (setting [8]), -1%; in experiment [1] (at 50.0 µM), 71.7% (active); in experiment [2] (setting [7]) it was -9%; in experiment [2] (setting [8]) it was 19%; in experiment [2] (at 50.0 µM), 42.1%. Besides, the growth inhibition is -5% in experiment [3] (setting [7]); 0% in experiment [3] (setting [8]); 77.2% (active) in experiment [3] (at 50.0 µM); 1% in experiment [4] (setting [7]); 25% in experiment [4] (setting [8]); -24.1% in experiment [4] (at 50.0 µM). Besides, the growth inhibition was -16% in experiment [5] (setting [7]); -48% in experiment [5] (setting [8]); 20.7% in experiment [5] (at 50.0 µM); 0% in experiment [6] (setting [7]); -6% in experiment [6] (setting [8]); 77.6% (active) in experiment [6] (at 50.0 µM).
As to `OC1OCC(OCc2ccccc2)C(OCc2ccccc2)C1OCc1ccccc1` (stereo not given), the growth inhibition is -4% in experiment [1] (setting [7]); 61% in experiment [1] (setting [8]); 97.4% (active) in experiment [1] (at 50.0 µM); -25% in experiment [2] (setting [7]); 59% in experiment [2] (setting [8]); 96.9% (active) in experiment [2] (at 50.0 µM). Moreover, the growth inhibition in experiment [3] (setting [7]) was -3%; in experiment [3] (setting [8]), 68%; in experiment [3] (at 50.0 µM), 96.7% (active); in experiment [4] (setting [7]) it was -3%; in experiment [4] (setting [8]), 59%; in experiment [4] (at 50.0 µM) it was 81.5% (active). Further, the growth inhibition in experiment [5] (setting [7]) is -5%; in experiment [5] (setting [8]), 51%; in experiment [5] (at 50.0 µM) it was 97.7% (active); in experiment [6] (setting [7]), 10%; in experiment [6] (setting [8]) it was 86% (active); in experiment [6] (at 50.0 µM) it was 98.5% (active).
In the case of `C=C1CCC[C@@]2(C)CC[C@@H](/C(C)=C\C=C\C(C)(C)O)C[C@H]12`, the growth inhibition in experiment [1] (setting [7]) was 0%; in experiment [1] (setting [8]), 29%; in experiment [1] (at 50.0 µM), 83.1% (active); in experiment [2] (setting [7]), -1%; in experiment [2] (setting [8]), 32%; in experiment [2] (at 50.0 µM) it was 92.8% (active). The growth inhibition in experiment [3] (setting [7]) was 2%; in experiment [3] (setting [8]), 56%; in experiment [3] (at 50.0 µM) it was 92.5% (active); in experiment [4] (setting [7]), -5%; in experiment [4] (setting [8]), 0%; in experiment [4] (at 50.0 µM), 91.8% (active). Also, the growth inhibition in experiment [5] (setting [7]) is 2%; in experiment [5] (setting [8]) it was 28%; in experiment [5] (at 50.0 µM), 91.7% (active); in experiment [6] (setting [7]), -2%; in experiment [6] (setting [8]), 53%; in experiment [6] (at 50.0 µM) it was 88.8% (active).
In the case of `CCCCN(CCCC)CC(O)c1ccc2cc(Cl)c3ccccc3c2c1` (stereo not given), the growth inhibition in experiment [1] (setting [7]) is 53%; in experiment [1] (setting [8]), 99% (active); in experiment [1] (at 50.0 µM), 99.6% (active); in experiment [2] (setting [7]), 40%; in experiment [2] (setting [8]), 100% (active); in experiment [2] (at 50.0 µM) it was 99.7% (active). Further, the growth inhibition is 85% (active) in experiment [3] (setting [7]); 100% (active) in experiment [3] (setting [8]); 99.5% (active) in experiment [3] (at 50.0 µM); 41% in experiment [4] (setting [7]); 99% (active) in experiment [4] (setting [8]); 99.4% (active) in experiment [4] (at 50.0 µM). Besides, the growth inhibition in experiment [5] (setting [7]) was 57%; in experiment [5] (setting [8]), 99% (active); in experiment [5] (at 50.0 µM) it was 92.2% (active); in experiment [6] (setting [7]), 63%; in experiment [6] (setting [8]), 100% (active); in experiment [6] (at 50.0 µM), 99.4% (active).
In the case of `CC(=O)Oc1c(O)c2ccccc2c2ccccc12`, the growth inhibition in experiment [1] (setting [7]) was 6%; in experiment [1] (setting [8]), 93% (active); in experiment [1] (at 50.0 µM), 99.5% (active); in experiment [2] (setting [7]), -5%; in experiment [2] (setting [8]) it was 97% (active); in experiment [2] (at 50.0 µM) it was 99.2% (active). Besides, the growth inhibition in experiment [3] (setting [7]) was 2%; in experiment [3] (setting [8]) it was 83% (active); in experiment [3] (at 50.0 µM), 99.3% (active); in experiment [4] (setting [7]), -11%; in experiment [4] (setting [8]), 95% (active); in experiment [4] (at 50.0 µM) it was 97.5% (active). Also, the growth inhibition in experiment [5] (setting [7]) was 5%; in experiment [5] (setting [8]) it was 96% (active); in experiment [5] (at 50.0 µM), 99.5% (active); in experiment [6] (setting [7]) it was -4%; in experiment [6] (setting [8]) it was 92% (active); in experiment [6] (at 50.0 µM), 98.9% (active).
As to `C=CC(=O)N1C/C(=C\c2ccc(F)cc2)C(=O)/C(=C/c2ccc(F)cc2)C1`, the growth inhibition in experiment [1] (setting [7]) is 21%; in experiment [1] (setting [8]), 75% (active); in experiment [1] (at 50.0 µM), 52%; in experiment [2] (setting [7]) it was 14%; in experiment [2] (setting [8]), 77% (active); in experiment [2] (at 50.0 µM), 26.1%. In addition, the growth inhibition in experiment [3] (setting [7]) is 14%; in experiment [3] (setting [8]), 88% (active); in experiment [3] (at 50.0 µM), 90.2% (active); in experiment [4] (setting [7]) it was 19%; in experiment [4] (setting [8]) it was 81% (active); in experiment [4] (at 50.0 µM), 78.5% (active). The growth inhibition in experiment [5] (setting [7]) is 21%; in experiment [5] (setting [8]) it was 94% (active); in experiment [5] (at 50.0 µM), 88.6% (active); in experiment [6] (setting [7]), 18%; in experiment [6] (setting [8]), 91% (active); in experiment [6] (at 50.0 µM), 88.1% (active).
